# Measured values taken from PubChem BioAssay (NCATS).
# Records with an inconclusive call do not appear. Entries that show only a call come without a potency. Active and inactive are the calls of the source. The call rests on the fitted dose curve; in most records, active means well fitted inhibition curve with a large enough effect; inconclusive means small, poorly fitted or top-dose-only effect; inactive means no such curve, though single readings can be large or run the other way.
# Key:
# [1] = test system: Zika virus NS2B-NS3 protease (unlinked complex); experiment: Primary screen GU Rhodamine qHTS for Zika virus inhibitors: Unlinked NS2B-NS3 protease assay (AID 1347159); further: nearly all actives have a fitted effect of over 60% in size
# How it was run: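 Buffer 10 mM Tris-HCl pH 8.0, 0.01% Tween 20. Unlinked protease 25 nM; compound preincubation 15 min, RT, protected from light. Substrate Rhod110, 1.5 microM; ~15% conversion in 15 min.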
# [2] = test system: Zika virus NS2B-NS3 protease (linked construct); experiment: Primary screen NINDS Rhodamine qHTS for Zika virus inhibitors (AID 1347160); further: nearly all actives have a fitted effect of over 55% in size
# How it was run: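 Aprotinin served as in-plate control. Conditions: 25 nM linked NS2B-NS3, pH 8.0 Tris buffer, titrated compounds, 15 min preincubation and 15 min reaction with 1.5 microM Rhod110 substrate at room temperature.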
SMILES,Potency [1],Potency [2]
CC[C@@H](C)[C@H](N)C(=O)N1Cc2ccccc2C1,inactive,inactive
Cc1ccc(COC(=O)N2CC[C@@H](CNc3ncccn3)[C@@H](F)C2)cc1,inactive,inactive
COc1ccc(CCc2nc3cc(-c4c(C)noc4C)ccc3n2C[C@H](C)N2CCOCC2)cc1Cl,inactive,inactive
COc1ccccc1N1CCN(CCCCNC(=O)c2ccc(-c3cscn3)cc2)CC1,inactive,inactive
CC(C)c1c(NC(=O)Nc2ccc(Cl)cc2)c(=O)n(-c2ccccc2)n1C,inactive,inactive
COc1cc(C2Oc3c(OC)cc(/C=C/C(=O)OC4CC(O)(C(=O)O)CC(O)C4O)cc3C2CO)ccc1O (stereo not given),inactive,inactive
NC1=NC2(c3cc(NC(=O)c4ccc(F)cn4)ccc3F)COCC2CS1 (stereo not given),inactive,inactive
O=C(OC[C@H]1O[C@H](O[C@H]2CO[C@H](CO)[C@@H](O)[C@@H]2O)[C@H](O)[C@@H](O)[C@H]1O)c1ccccc1,inactive,inactive
C=C1CC2C3(C)C=CC(=O)OC(C)(C)C3CC(OC(C)=O)C2(C)C2C(=O)OC(C)C(=O)C12C (stereo not given),inactive,inactive
C=C1C2(C)CC3C4(C)OC(C5OC56C4=CC(=O)OC6(C)C)C3(C)C13C(=O)OC(C)C3(O)C2=O (stereo not given),inactive,inactive
O=C(OC(C(F)(F)F)C(F)(F)F)N1CCN(Cc2cccc(Oc3ccccc3)c2)CC1,inactive,
CC1C2=CC(=O)OC2(O)CC2C1CCC1C(C)(C)CCC(O)C21C (stereo not given),,inactive
CC1=C2C[C@H]3OC(=O)[C@H](O)[C@@]4(O)[C@@H](C)[C@@H](O)[C@H](O)C([C@@]2(C)[C@H](O)[C@@H](O)C1)[C@@]34C (stereo not given in full),inactive,inactive
C=C1C(OC(C)=O)C(=O)C2C(C)(C)C(O)CCC2(C)C1CC(OC(C)=O)/C(C)=C/COC(C)=O (stereo not given),inactive,inactive
Fc1ccc(-c2c3cccc(C(F)(F)F)c3nn2Cc2ccc(F)cc2Cl)cc1,inactive,inactive
CC1(C)CC[C@]2(C(=O)O)CC[C@]3(C)C(=CCC4[C@@]5(C)C[C@H](O)[C@H](O[C@@H]6O[C@H](CO)[C@@H](O)[C@H](O)[C@H]6O)[C@@](C)(CO)C5[C@H](O)C[C@]43C)[C@@H]2C1 (stereo not given in full),inactive,inactive
